hcDAF-12 act: activates DAF-12 receptor from parasite H. contortus. HEK293 hcDAF-12 lit1-tk-luc reporter, luminescence; 0% DMSO, 100% Δ7-dafachronic acid. activation, % at 6.8 µM. 370,000 tested, 1.4% active. AID 652067;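 active means activation above the mean of all tested compounds plus 3 SD, cut at about 5.5% in these data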
DAX1 inh-1: blocks DAX1 repression of SF-1 activated StAR promoter | HEK293T StAR-luciferase reporter, SF-1/DAX-1 repression relief | inhibition, % at 6.8 µM | AID 652010 | 370,000 tested, 1.1% active;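 active means inhibition above the mean over all tested compounds plus 3 SD, cut at about 3.6% in these data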;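 further: higher inhibition means more luminescence from relief of DAX-1 repression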
DAX1 inh-2: inhibits human nuclear receptor DAX1 | inhibition, % at 6.75 µM | 340,000 tested, 0.99% active | P51843 | HEK293 Gal4-DAX1 luciferase reporter, luminescence;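 active means inhibition above the mean over all tested compounds plus 3 SD, cut at about 4.2% in these data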;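 further: inhibition shows as a rise in luminescence from relieved DAX1 repression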
Target sequence (P51843 207-470 limits assumed): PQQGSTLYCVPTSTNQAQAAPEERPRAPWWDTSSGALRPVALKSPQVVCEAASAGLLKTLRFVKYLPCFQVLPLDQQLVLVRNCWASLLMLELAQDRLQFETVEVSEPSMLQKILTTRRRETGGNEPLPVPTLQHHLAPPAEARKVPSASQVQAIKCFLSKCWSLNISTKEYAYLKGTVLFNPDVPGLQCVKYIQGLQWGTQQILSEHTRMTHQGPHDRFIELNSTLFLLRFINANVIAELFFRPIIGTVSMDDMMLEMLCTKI
ssDAF12 agonist: activators of S. stercoralis DAF-12 nuclear receptor; HEK293 ssDAF-12/GRIP1 lit1-tk-luc reporter, luminescence; % of 3 µM dafachronic acid response; activation, % at 6.8 µM; 370,000 tested, 1% active; AID 652126;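 active means activation above the mean over all tested compounds plus 3 SD, cut at about 0.9% in these data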
hgDAF-12 ag: agonists of H. glycines DAF-12 nuclear receptor | HEK293 GAL4-hgDAF12 UAS-luciferase reporter, agonist luminescence; normalized to butyrate control | activation, % at 6.8 µM | 370,000 tested, 1.8% active;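 active means activation above a cutoff set at the mean of all screened compounds plus 3 SD, cut at about 10% in these data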
Hits are given with their value; – = inactive; · = no result shown. A selection: hits, their analogues and other compounds. The true share with any hit is near 4.1%.

SMILES	hcDAF-12 act	DAX1 inh-1	DAX1 inh-2	ssDAF12 agonist	hgDAF-12 ag
CCOc1cc(/C=N/Nc2cccc(C(=O)O)c2)ccc1OC(=O)c1ccccc1	–	–	–	1.1	–
CCCCCCCCN1C(=O)[C@@H](CC(=O)NCCCOCCCC)C[C@@]2(C(=O)OC)C1=C[C@H](C(C)C)O[C@@H]2C1CC1	–	–	·	–	–
COc1ccc(NC(=O)C2(C)Cc3c(-c4cccc(C(F)(F)F)c4)ccnc3O2)cn1 (centres undefined)	–	–	·	–	–
CC(=O)NC(Cc1ccc2c(c1)OCO2)C(=O)N1CCCN(C(C)=O)CC1 (centres undefined)	–	–	·	–	–
CCCCN(C)CCNC(=O)C1CCN(S(=O)(=O)c2cccc3nsnc23)CC1	–	–	–	–	–
N#Cc1c(NC(=O)c2cccnc2)sc2c1CCC2	–	–	–	–	–
CC(C)C[C@@H]1NC(=O)[C@H]2C[C@@]3(C)c4ccccc4N[C@H]3N2C1=O	–	–	·	–	–
Cc1ccccc1OCC(=O)OCC(=O)NCc1ccc2c(c1)OCO2	–	–	–	1.2	–
O=C(NCCN1C(=O)C2C3C=CC(C3)C2C1=O)Nc1cccnc1 (centres undefined)	–	–	–	–	–
CCOC(=O)c1c(NC(=O)CSc2nnc(C)c(=O)[nH]2)sc(C)c1-c1ccc(C)cc1	–	–	4.6	–	–
C=CCN1C(=O)[C@@H](CC(=O)NCc2ccccc2)[C@]2(C(=O)OC)CCCCC=C12	–	–	·	–	–
O=C(CN1CCOCC1)NNC(=S)Nc1ccccc1	–	–	6.1	–	–
CCOc1ccc(CN(C)c2ccc(S(=O)(=O)N3CCN(C)CC3)cc2[N+](=O)[O-])cc1OC	·	·	–	·	·
CN1CCN(C(=S)Nc2ccc(S(N)(=O)=O)cc2)CC1	–	–	–	–	–
Cc1c2ccccc2nc2c(F)c(N(C)C)c(F)c(F)c12	5.8	–	–	–	–
C#CCOCCOCCOCCNc1nc(N2CCN(C(=O)[C@H]([C@@H](C)CC)n3cc([C@@H](N)CO)nn3)CC2)nc(N2CCN(C(=O)[C@H](CCCCN)n3cc([C@@H](N)CC(C)C)nn3)CC2)n1	–	–	·	–	–
COc1cc(O)c(C(CCN2CCCCC2)c2ccc3c(c2)OCO3)c(OC)c1 (centres undefined)	–	–	4.3	–	–
O=C(NCCc1ccccc1)c1cccs1	–	–	–	–	11
COc1ccc(C(=O)COC(=O)c2n[nH]c3ccccc23)c(OC)c1	–	4.2	–	–	12
Cc1ccsc1/C=N/Nc1ncnc2nc[nH]c12	–	–	4.6	–	–
COC1OC(CO)C(N(C)C(C)=O)C1O (centres undefined)	–	–	4.8	–	–
CN(C(=O)c1ccc(NC(=O)C2CCCN(C(=O)OC(C)(C)C)C2)cc1)C1CCC1 (centres undefined)	–	–	–	–	–
Cc1ccc(OCc2nnc(SCC(=O)Nc3ccccc3-c3ccccc3)n2Cc2ccco2)cc1	–	–	·	–	–
Nc1ccn([C@@H]2O[C@H](C(=O)N3CCN(C(=O)N4CCCCC4)CC3)[C@@H](O)[C@H]2O)c(=O)n1	–	–	·	–	–
COc1cccc(CC2(CO)CCCN(C(=O)c3cc[n+]([O-])cc3)C2)c1 (centres undefined)	–	–	5.1	–	–
SMILES	hcDAF-12 act	DAX1 inh-1	DAX1 inh-2	ssDAF12 agonist	hgDAF-12 ag
CC1(C(=O)NCc2cccs2)Cc2c(-c3ccc4c(c3)OCO4)ccnc2O1 (centres undefined)	–	–	·	–	–
NC(=O)C1CC(=O)N(c2ccc(OCc3ccc(F)cc3)cc2)C1 (centres undefined)	–	–	4.7	–	–
O=C(NCc1ccccc1Cl)C1CCN(C(=O)c2ccc(F)cc2)CC1	–	–	–	–	–
CCn1c(/N=C/c2ccccc2O)nc2ccccc21	–	–	–	–	–
O=C(c1cnn2c(C(F)F)cc(-c3ccccc3)nc12)N1CCSCC1	–	–	4.6	–	–
C[C@H]1C(c2ccccc2F)O[C@]2(C[C@H](O)c3ccccc3O2)C[C@@H]1O (some centres undefined)	–	–	·	–	–
CCOC(=O)CSC1=C(C#N)C(c2ccc(Cl)cc2)CC(=O)N1 (centres undefined)	–	–	–	–	–
CCN1CCN(c2ccc(NC(=O)c3ccc4c(c3)OCO4)cc2)CC1	–	–	–	–	12.3
O=C(Nc1nnc(-c2ccccc2)s1)c1ccccc1O	–	–	–	–	–

Screening data (PubChem)
